USP17 inh – human USP17-like deubiquitinase inhibition. inhibition, % at 50 µM. 47,000 tested, 6.5% active. A8MUK1. purified USP17, Ub-rhodamine cleavage fluorescence, 3 h
USP28 inh – blocks human USP28 ubiquitin-rhodamine cleavage; purified USP28, Ub-rhodamine cleavage fluorescence, 30 min; inhibition, % at 25 µM; 47,000 tested, 3% active
USP30 block – human USP30 deubiquitinase inhibition. Q70CQ3. purified USP30, Ub-rhodamine cleavage fluorescence. inhibition, % at 25 µM. 47,000 tested, 5.3% active. AID 1645860
USP10 inh – inhibitors of human USP10 deubiquitinase; Q14694; purified USP10, Ub-rhodamine fluorescence, 60 min; inhibition, % at 20 µM; 47,000 tested, 1.1% active
USP8 block – blocks human USP8 ubiquitin-rhodamine cleavage; purified USP8, Ub-rhodamine cleavage fluorescence, 30 min; inhibition, % at 20 µM; 47,000 tested, 4.2% active; AID 1645853
OTUD3 inh – human OTUD3 deubiquitinase inhibition; AID 1645858; 47,000 tested, 0.7% active; purified OTUD3, Ub-rhodamine fluorescence, 2 h; inhibition, % at 25 µM
* marks the source's active call; other numbers are inactive results; i = inactive; nt = not tested or not shown. A selection: hits, their analogues and other compounds. The true share with any hit is near 13%. No stated cut-off is given here; in the data, active means inhibition above about 30%; inactive means the rest.

SMILES	USP17 inh	USP28 inh	USP30 block	USP10 inh	USP8 block	OTUD3 inh
CCc1cc2c3c([nH]c2cc1S(=O)(=O)N1CCCCC1)CC(C)(C)CC3=O	13	12	23	8	-22	15
CN(C)c1ccc(CN2CCc3nc(-c4ccncc4)[nH]c(=O)c3C2)cc1	7	6	-12	3	19	6
O=c1[nH]c(C2CCN(S(=O)(=O)c3ccc(S(=O)(=O)NC4CCCC4)cc3)CC2)nc2c1nnn2Cc1cccc(Cl)c1	23	38*	59*	37*	-12	2
COc1ccc(S(=O)(=O)N2CCCC2)cc1C(=O)NCc1ccc2c(c1)OCO2	5	35*	25	2	4	9
COc1ccc(CCNC(=O)c2ccc3c(c2)N(Cc2ccc(F)cc2)C(=O)c2ccccc2S3=O)cc1OC (centres undefined)	-8	-10	-25	3	-9	-19
COc1cc(Cl)c(C)cc1NC(=O)c1nc(-c2ccncc2)no1	40*	14	34*	-3	0	11
O=C(NC(Cc1c[nH]c2ccccc12)c1nc2ccccc2[nH]1)c1ccccc1 (centres undefined)	34*	-2	-38	-7	42*	-22
CC(C)CNC(=O)C1CCN(c2ccc(-c3ccc(F)cc3)nn2)CC1	3	nt	nt	6	5	-10
O=C(COc1ccccc1C(=O)Nc1ccccc1)Nc1ccc2[nH]c(=O)[nH]c2c1	38*	0	-27	-2	-6	-7
CCc1cccc(CC)c1NC(=O)COC(=O)C1CC(=O)N(c2ccc3c(c2)OCCO3)C1 (centres undefined)	-20	0	-19	0	-24	-8
Cc1nc(Nc2nnc(C)s2)cc(C2CCCN2)n1 (centres undefined)	-5	-5	1	4	-39	0
O=C(NC1CCCCCC1)c1cc(-c2cccnc2)n[nH]1	-6	-3	-1	0	-18	-11
O=C(CCn1c(=O)c2ccccc2n(Cc2cccc(Cl)c2)c1=O)NCc1ccccc1Cl	12	-3	21	12	20	11
Clc1ccc2oc(-c3cccs3)nc2c1	5	4	10	5	2	-2
O=S(=O)(c1ccc(Cl)cc1)N(Cc1ccccc1)Cc1nnnn1-c1ccccc1	12	20	30*	6	21	17
O=C(CC(C(=O)c1ccccc1)c1cccs1)c1ccc(Cl)cc1 (centres undefined)	-24	-3	-13	3	-59	2
O=C(CSc1cn(CC(=O)N2CCCCCC2)c2ccccc12)Nc1ccccc1	2	8	25	2	-12	11
O=C(CCCCCn1c(=O)c2sccc2n(CC(=O)c2ccc(Cl)c(Cl)c2)c1=O)NCc1ccc2c(c1)OCO2	20	3	6	46*	89*	19
CN1[C@@H](CCC(=O)N2CCN(c3ccccn3)CC2)CNC(=O)[C@@H]2[C@H]1CCN2Cc1ccc(O)cc1	-25	56*	46*	-2	73*	23
COc1ccc(C(=O)Nc2nc(-c3ccc4c(c3)NC(=O)CO4)c(C)s2)cc1OC	58*	-4	6	-4	5	-9
CCc1ccc(S(=O)(=O)Nc2ccc3[nH]ncc3c2)cc1	7	9	0	1	35*	1
Cc1cc(F)ccc1S(=O)(=O)N1C[C@@H]2c3nccn3-c3ccccc3[C@@H]2C1	1	-8	-79	-1	-9	-5
Cc1ccc(-c2ncc(C(=O)Nc3ccc(Cl)cc3)c(-c3ccncc3)n2)cc1	-104	-130	i	-4	28	-109
COc1cccc(-c2cc(CNC(=O)COc3ccc(F)cc3)no2)c1	3	12	35*	5	4	2
O=C(CCCn1c(=O)c2sccc2n(Cc2ccc(F)cc2)c1=O)NCc1ccco1	29	6	23	1	33*	9
CC(=O)C1=C(C)Nc2nc3ccccc3n2C1c1ccc(O)cc1 (centres undefined)	35*	1	-19	0	-2	-5
COc1ccc(S(=O)(=O)N2CCN(Cc3ncc(-c4ccccc4)o3)CC2)cc1OC	-29	-20	-42	-12	-31	-19
O=C(c1cc(F)ccc1-n1cnnn1)N1CCN(Cc2ccccc2)CC1	0	0	18	2	3	5

High-throughput results as filed in PubChem.
